# Data as given in PubChem BioAssay.
# Calls of active or inactive are those of the source.
# Legend:
# [1] = E. coli DRC41 culture turbidity changes, primary screen, E. coli filamentation inducer project, strain DRC41, OD650, 48 h (AID 1152);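 note: E. coli MC1000 strain DRC41 lacking acrAB efflux pump and sulA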; conditions: E. coli DRC41 (acrAB sulA), higher = more signal, called active from +8 up or from −8 down
# [2] = small-molecule binders of probe aLefty1, primary screen, biochemical, small-molecule microarray, 635/667 nm fluorescence (AID 1153); conditions: higher = more signal;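 note: score merges spot fluorescence with signal-to-noise ratio from the scanned slide images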
# [3] = PSAC antagonists in infected red cells, primary screen, cell-based, P. falciparum Indochina, OD700, 1 h (AID 1154); conditions: P. falciparum Indochina infected RBC osmotic lysis, higher = more signal, called active from +8 up or from −8 down
# [4] = PSAC antagonists in infected red cells, primary screen, cell-based, P. falciparum Indochina, OD700, 2 h (AID 1155);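 note: lysis reports solute entry through the parasite surface anion channel PSAC; channel blockers reduce lysis of infected cells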; conditions: P. falciparum Indochina infected erythrocytes, osmotic lysis OD700; higher = more signal, called active from +8 up or from −8 down
# [5] = osmotic lysis modulators in infected erythrocytes, primary screen, PSAC antagonist project, cell-based, P. falciparum Indochina, OD700, 3 h (AID 1156); conditions: higher = more signal, called active from +8 up or from −8 down
# [6] = PSAC antagonists in infected red cells, primary screen, cell-based, P. falciparum Indochina, OD700, 18 h (AID 1157); conditions: P. falciparum Indochina infected erythrocytes, osmotic lysis OD700, 18 h; higher = more signal, called active from +8 up or from −8 down
# [7] = modulators of S6 phosphorylation in cells, primary screen, cell-based, A549, cytoblot, luminescence, serum-stimulated (AID 1158); conditions: A549 phospho-S6 cytoblot, 5 h, higher = more signal;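 note: serum-stimulated A549 lung adenocarcinoma cells; signal is phosphorylated S6 detected by cytoblot immunostaining with HRP secondary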
# [8] = molecular target: NADPH oxidase 2 (Homo sapiens) (UniProt P04839); test: NOX2-dependent H2O2 signal modulators, primary screen, NOX inhibitor project, cell-based, HEK293-NOX2, PMA-stimulated, Amplex Red fluorescence (AID 1159); conditions: 45 min, higher = more signal, called active from +8 up or from −8 down; note: test concentration not given here
# [9] = molecular target: NADPH oxidase 4 (Homo sapiens) (UniProt Q9NPH5); test: NOX4-dependent H2O2 signal modulators, primary screen, NOX inhibitor project, cell-based, HEK293-NOX4, tetracycline-induced, Amplex Red fluorescence (AID 1160); conditions: 45 min, higher = more signal, called active from +8 up or from −8 down
# [10] = molecular target: NADPH oxidase 5 (Homo sapiens) (UniProt Q96PH1); test: NOX5-dependent H2O2 signal modulators, primary screen, NOX inhibitor project, cell-based, HEK293-NOX5, Amplex Red fluorescence (AID 1161); conditions: HEK293-NOX5, ionomycin, 45 min, higher = more signal
# Sequence of NADPH oxidase 5 (Homo sapiens) (Q96PH1 whole entry, looked up): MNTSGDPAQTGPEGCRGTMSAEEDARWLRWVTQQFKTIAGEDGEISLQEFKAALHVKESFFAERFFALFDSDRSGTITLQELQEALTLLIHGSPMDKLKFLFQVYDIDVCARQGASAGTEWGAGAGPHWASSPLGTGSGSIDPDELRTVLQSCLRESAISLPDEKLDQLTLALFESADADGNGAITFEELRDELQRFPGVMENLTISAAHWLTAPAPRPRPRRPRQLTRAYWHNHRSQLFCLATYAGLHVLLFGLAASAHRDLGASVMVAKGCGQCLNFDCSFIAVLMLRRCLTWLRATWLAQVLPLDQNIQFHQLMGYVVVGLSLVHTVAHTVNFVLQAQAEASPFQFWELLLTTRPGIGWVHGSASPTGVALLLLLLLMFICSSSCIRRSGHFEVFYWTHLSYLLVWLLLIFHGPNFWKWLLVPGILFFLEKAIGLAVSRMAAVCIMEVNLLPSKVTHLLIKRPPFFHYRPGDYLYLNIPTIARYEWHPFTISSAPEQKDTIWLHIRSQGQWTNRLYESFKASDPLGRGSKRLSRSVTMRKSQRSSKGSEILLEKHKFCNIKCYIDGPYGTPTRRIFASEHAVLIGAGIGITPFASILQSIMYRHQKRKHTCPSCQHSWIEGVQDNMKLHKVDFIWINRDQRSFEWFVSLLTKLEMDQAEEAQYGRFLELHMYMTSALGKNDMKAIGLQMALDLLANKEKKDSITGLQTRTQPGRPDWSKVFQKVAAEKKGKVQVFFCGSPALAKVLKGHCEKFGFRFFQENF
# Sequence of NADPH oxidase 2 (Homo sapiens) (P04839 whole entry, looked up): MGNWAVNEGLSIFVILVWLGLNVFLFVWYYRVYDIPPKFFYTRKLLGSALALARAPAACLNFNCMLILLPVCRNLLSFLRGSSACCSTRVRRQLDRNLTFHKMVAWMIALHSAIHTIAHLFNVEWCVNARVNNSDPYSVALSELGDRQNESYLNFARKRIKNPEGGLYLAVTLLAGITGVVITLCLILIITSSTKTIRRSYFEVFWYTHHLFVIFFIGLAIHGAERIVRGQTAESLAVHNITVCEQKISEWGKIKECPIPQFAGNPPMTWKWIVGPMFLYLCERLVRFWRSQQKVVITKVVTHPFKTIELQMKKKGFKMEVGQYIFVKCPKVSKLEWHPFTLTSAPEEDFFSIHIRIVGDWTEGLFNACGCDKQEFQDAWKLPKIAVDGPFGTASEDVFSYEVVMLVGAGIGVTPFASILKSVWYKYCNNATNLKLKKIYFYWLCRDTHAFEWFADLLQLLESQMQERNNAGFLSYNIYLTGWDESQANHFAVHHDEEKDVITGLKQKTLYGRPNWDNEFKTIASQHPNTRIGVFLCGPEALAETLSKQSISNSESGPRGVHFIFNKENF
# Sequence of NADPH oxidase 4 (Homo sapiens) (Q9NPH5 whole entry, looked up): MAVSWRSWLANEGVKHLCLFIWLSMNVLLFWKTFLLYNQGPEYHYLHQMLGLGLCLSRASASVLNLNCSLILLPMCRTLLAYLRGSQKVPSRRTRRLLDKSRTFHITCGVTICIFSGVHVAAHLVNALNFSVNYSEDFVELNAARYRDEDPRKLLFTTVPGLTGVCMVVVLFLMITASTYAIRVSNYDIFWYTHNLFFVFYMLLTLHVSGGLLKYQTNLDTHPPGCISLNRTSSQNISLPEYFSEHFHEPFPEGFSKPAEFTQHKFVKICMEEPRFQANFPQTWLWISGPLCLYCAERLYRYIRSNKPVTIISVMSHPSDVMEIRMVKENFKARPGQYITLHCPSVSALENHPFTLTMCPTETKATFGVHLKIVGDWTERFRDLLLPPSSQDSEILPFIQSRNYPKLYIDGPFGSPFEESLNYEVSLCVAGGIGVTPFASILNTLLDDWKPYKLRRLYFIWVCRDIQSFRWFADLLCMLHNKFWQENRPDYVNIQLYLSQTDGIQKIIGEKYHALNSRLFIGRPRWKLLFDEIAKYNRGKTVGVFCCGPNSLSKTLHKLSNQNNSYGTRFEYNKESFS
SMILES,z-score [1],composite z-score [2],z-score [3],z-score [4],z-score [5],z-score [6],z-score [7],z-score [8],z-score [9],z-score [10]
O=C(N1CCCCC1)[C@@]1(CCS(=O)(=O)c2ccccc2)COC(c2ccc(OCCCO)cc2)=N1,0.641 (inactive),0.457,27.3 (active),21.1 (active),2.47 (inactive),2.93 (inactive),-0.436,-1.53 (inactive),0.675 (inactive),0.885
C=C(C(=O)CC[C@@H](OC(C)=O)c1ccc(CO)o1)C(C)C,-0.167 (inactive),-0.007,1.21 (inactive),0.0112 (inactive),0.493 (inactive),-0.0113 (inactive),-0.0282,-0.354 (inactive),0.261 (inactive),0.483
COCCOC(=O)N1C(=O)[C@@]2(c3cc(C#CCCO)ccc31)[C@H](c1ccccc1OCCO)N1[C@H](c3ccccc3)[C@H](c3ccccc3)OC(=O)[C@H]1[C@@H]2C(=O)Nc1nc2ccccc2s1,-0.395 (inactive),0.241,13.1 (active),3.36 (inactive),0.621 (inactive),1.66 (inactive),-0.202,1.18 (inactive),0.781 (inactive),1.53
COc1ccc(CCNC(=O)[C@@]2(Sc3ccc(C)cc3)CC(=O)N(C3Cc4ccccc4C3)[C@@H]2c2ccc(CO)cc2)cc1,-0.336 (inactive),0.366,4.53 (inactive),-0.205 (inactive),-0.0174 (inactive),-0.874 (inactive),1.66,-2.19 (inactive),-1.05 (inactive),-4.9
COCCOC(=O)N1C(=O)[C@@]2(c3cc(C#Cc4ccc(OC)cc4)ccc31)[C@H](c1ccc(O)cc1)N1[C@H](c3ccccc3)[C@H](c3ccccc3)OC(=O)[C@H]1[C@@H]2C(=O)N1CCCCCCC1,-0.329 (inactive),2.12,0.0963 (inactive),0.0379 (inactive),-1.3 (inactive),-0.0483 (inactive),-0.307,0.877 (inactive),0.482 (inactive),0.391
C=CCNC(=O)[C@H]1[C@@H]2C(=O)O[C@@H](c3ccccc3)[C@@H](c3ccccc3)N2[C@@H](c2ccc(O)cc2)[C@]12C(=O)Nc1ccc(C#CC3(O)CCCCCC3)cc12,-1.14 (inactive),0.898,1.79 (inactive),0.749 (inactive),0.514 (inactive),0.319 (inactive),0.356,1.71 (inactive),0.772 (inactive),1.06
C=C(C)c1cc2c(c(CCCCCC)n1)[Si](C(C)C)(C(C)C)OC2,-0.959 (inactive),-0.245,1.18 (inactive),0.7 (inactive),-0.0223 (inactive),0.778 (inactive),0.202,-1.98 (inactive),-0.933 (inactive),-2.92
COCCOC(=O)N1C(=O)[C@@]2(c3cc(C#CC4=CCCCC4)ccc31)[C@H](c1ccc(O)cc1)N1[C@H](c3ccccc3)[C@H](c3ccccc3)OC(=O)[C@H]1[C@@H]2C(=O)N1CCN(c2ncccn2)CC1,-0.202 (inactive),-0.183,-0.0088 (inactive),0.18 (inactive),0.299 (inactive),0.0164 (inactive),-0.229,0.347 (inactive),-0.0204 (inactive),0.715
CN(C)C(=O)[C@]1(CCS(=O)(=O)c2ccccc2)N=C(c2ccc(OCCCO)cc2)O[C@@H]1c1ccccc1N=[N+]=[N-],-0.0791 (inactive),0.382,31.2 (active),27.2 (active),2.03 (inactive),6.58 (inactive),0.178,0.502 (inactive),1.64 (inactive),1.24
C=C(CCCC)/C(=C/C[C@@H](OC(=O)c1ccncc1)c1ccccc1OCCO)c1cnc2ccccc2c1,-0.209 (inactive),0.541,20.2 (active),4.55 (inactive),1.58 (inactive),1.12 (inactive),0.759,-0.852 (inactive),0.474 (inactive),-0.524
COc1cc(OC)c(C(O)C2C=CC3C(=O)N(c4ccccc4)C(=O)C3N2Nc2ccccc2)cc1Br (stereo not given),-0.789 (inactive),0.0834,20.2 (active),5.27 (inactive),0.508 (inactive),2.03 (inactive),-0.543,-1.61 (inactive),-4.38 (inactive),-2.38
CCCCCCCCCCC(O)C1C=CC2C(=O)N(C)C(=O)C2N1Nc1ccc([N+](=O)[O-])cc1[N+](=O)[O-] (stereo not given),-1.97 (inactive),0.407,13.8 (active),4.31 (inactive),-0.607 (inactive),2.59 (inactive),-0.506,0.402 (inactive),0.328 (inactive),-0.414
